From PubChem BioAssay (NCI) come the findings set out here.

SMILES strings stand for the structures. Values joined by “and” are separate entries in the source; they are usually repeats but may differ in a detail not shown here. Equal values may be shown once. The panel holds about 79,000 compounds, 15% with a hit somewhere; the sample as a whole holds those more often. A number with no mark means an inactive call. Active and inactive are the calls of the source. Rule as the data show it: active = growth inhibition above about 70%; inactive = the rest.

The nature of one experiment: NCI Yeast Anticancer Drug Screen. Data for the rad50 strain (AID 155).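 Also: 0% = growth of vehicle-only cultures of the same strain.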 The note with it: S. cerevisiae rad50 strain growth inhibition; at 50.0 µM; active compounds read high. The method in brief:
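Growth of the mutant yeast was measured after compound exposure and referenced to vehicle-treated cultures.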
Consider `O=C(c1ccccc1)C1C(C(=O)c2ccccc2)N1Cc1ccccc1` (stereo not given), for which the growth inhibition is 5% and 21.4%.

As for `CCC1CN2CCc3cc(OC)c(OC)cc3C2CC1CC1c2cc(OC)c(OC)cc2CCN1C(=O)C(N)Cc1ccccc1` (stereo not given), the growth inhibition is -8.25%.

As for `COc1cc(C(CC(C)=O)c2cc3c(cc2OC(C)=O)OCO3)cc(OC)c1OC` (stereo not given), the growth inhibition is 18.8%.

With `CN(C)NP(c1ccccc1)c1ccccc1`, the growth inhibition is -2.55%.

Take `OCC(O)C(O)C(O)C1C[O][Sb][O]1` (stereo not given): the growth inhibition was 0.85%.

For the compound `Nc1ccc(/C=C/C(=O)Nc2ccc(S(=O)(=O)F)cc2)cc1`, the growth inhibition was 22.4%.

On to `[Cl][Hg][c]1ccccc1N=Nc1ccccc1I`, for which the growth inhibition was 99.2% (active).

As for `CC1CCCN(C(c2ccccc2)C(O)c2ccccc2)C1` (stereo not given), the growth inhibition was 5.9%.

Regarding `CCN1C[C@]2(COC)[C@H](O)C[C@H](OC)[C@]34C1[C@H]([C@H](OC)[C@H]23)[C@]1(OC(C)=O)[C@H]2[C@@H](OC(=O)c3ccccc3)[C@](O)(C[C@H]24)[C@@H](OC)[C@@H]1O`, the growth inhibition is 14.6%.

Consider `[Cl][Tl]`, for which the growth inhibition is -4.7%.

`CCCCOP(=O)(NCCOC)OCCCC`: the growth inhibition was -0.05%.

Take `CC(C)(O)C1=CC23CC(C)(C(=O)O)C4CCCCC4(C)C2CC1OO3` (stereo not given): the growth inhibition was 21.4%.

For `O=[Te]=O`, the growth inhibition is 20.4%.

Take `Cc1cnc2ncn(Cc3c[nH]c(=O)[nH]c3=O)c(=O)c2c1`: the growth inhibition is -0.45%.

On to `CCOP(=O)(OCC)Oc1cc(C)c(SC)c(C)c1`, for which the growth inhibition was -6.45%.

Turning to `CC(Cl)C(=O)OC(C)(C)Cl` (stereo not given), the growth inhibition was 19.9%.

Take `O=C(O)CP(=O)(O)O`: the growth inhibition was -19% and 6.2%.

In the case of `CCOP(=O)(OCC)c1cc2cc(O)ccc2oc1=O`, the growth inhibition was -40%.

As for `C[N+](C)(C)NP(=O)(N[N+](C)(C)C)Oc1ccccc1`, the growth inhibition was 28.4%.

Consider `OC(CN(C1CCCCC1)C1CCCCC1)c1ccc(Cl)c(Cl)c1` (stereo not given), for which the growth inhibition was -3.1%.

As for `C#CC1(O)CCC(C(C)(C)C)CC1` (stereo not given), the growth inhibition was 10.2% and -5.45% and 20.4%.

Consider `CC1(C)C=C(NC(=O)N2CC2)C(C)(C)N1O`, for which the growth inhibition was 12.7%.

As for `CC(=O)OC1(C#N)CC2OC1C1NC21` (stereo not given), the growth inhibition was 5.7%.

On to `Cc1ccc(S(=O)(=O)NNP(Br)(c2ccccc2)(c2ccccc2)c2ccccc2)cc1`, for which the growth inhibition was 26.3%.

Turning to `Cc1cccc(-n2c(C)nc3ccccc3c2=O)c1C`, the growth inhibition was -15.2%.

For `O=c1c2ccccc2sc2c1c(N(CCCl)CCCl)cc1ccccc12`, the growth inhibition is 39.2%.

Regarding `Oc1cccc2cccnc12.[Cr]`, the growth inhibition was 6%.

Turning to `O=C1NC2(CCCCC2)C(=O)N1CCCCCN(CCCl)CCCl`, the growth inhibition was 22.8%.

Regarding `CC1c2[nH]c3ccccc3c2CCN1C` (stereo not given), the growth inhibition was 4.2%.

Regarding `CC1(C)N=C(N)N=C(N)N1c1ccc(CCCCc2ccccc2S(=O)(=O)F)c(Cl)c1`, the growth inhibition was 99.5% (active).

On to `S=c1[nH]c2ccccc2[nH]1.[Zn+2]`, for which the growth inhibition is 13.2%.

For the compound `O=S1(N2CC2)=NP(N2CC2)(N2CC2)=NP(N2CC2)(N2CC2)=N1` (stereo not given), the growth inhibition was -20.9%.

As for `Nc1cccc2scnc12` (tested in a mixture with another compound), the growth inhibition was -13.9%.

For the compound `C[N+](C)(C)CC1CCCCCCCCCCC1=O` (stereo not given), the growth inhibition was -4.85%.

Consider `O=C1CC(c2ccccc2)n2cccc21` (stereo not given), for which the growth inhibition was 8.1%.

Regarding `c1ccc(-c2ccc([As](c3ccccc3)c3ccccc3)cc2)cc1`, the growth inhibition was 11.4%.

`NC(Cc1cc([N+](=O)[O-])ccc1CN(CCCl)CCCl)C(=O)O` (stereo not given): the growth inhibition was 41.5%.

As to `CSCC(NP1(=O)SC(NN=C(C)C)=NC1(C)C)C(=O)O` (stereo not given), the growth inhibition is 4.85%.

With `N#C[CH2][Sn]([I])([c]1ccccc1)[c]1ccccc1`, the growth inhibition was -12.5%.

Consider `COc1ccc(CC(N)c2ccccc2)cc1` (stereo not given), for which the growth inhibition is 8.25%.

The nature of a further experiment: NCI Yeast Anticancer Drug Screen. Data for the mec2-1 strain (AID 157). Conditions: S. cerevisiae mec2-1 strain, at 50.0 µM, active compounds read high. In outline: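 Vehicle-treated cultures served as reference for growth inhibition of compound-exposed mec2-1 yeast.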
For `O=C(c1ccccc1)C1C(C(=O)c2ccccc2)N1Cc1ccccc1` (stereo not given), the growth inhibition was 9.9% and 4.5%.

As for `CCC1CN2CCc3cc(OC)c(OC)cc3C2CC1CC1c2cc(OC)c(OC)cc2CCN1C(=O)C(N)Cc1ccccc1` (stereo not given), the growth inhibition is -0.5%.

As for `COc1cc(C(CC(C)=O)c2cc3c(cc2OC(C)=O)OCO3)cc(OC)c1OC` (stereo not given), the growth inhibition was 4.4%.

For the compound `CN(C)NP(c1ccccc1)c1ccccc1`, the growth inhibition was -3.8%.

With `OCC(O)C(O)C(O)C1C[O][Sb][O]1` (stereo not given), the growth inhibition is 3.6%.

As for `Nc1ccc(/C=C/C(=O)Nc2ccc(S(=O)(=O)F)cc2)cc1`, the growth inhibition is 96.2% (active).

For `[Cl][Hg][c]1ccccc1N=Nc1ccccc1I`, the growth inhibition was 98.8% (active).

On to `CC1CCCN(C(c2ccccc2)C(O)c2ccccc2)C1` (stereo not given), for which the growth inhibition was 1.35%.

With `CCN1C[C@]2(COC)[C@H](O)C[C@H](OC)[C@]34C1[C@H]([C@H](OC)[C@H]23)[C@]1(OC(C)=O)[C@H]2[C@@H](OC(=O)c3ccccc3)[C@](O)(C[C@H]24)[C@@H](OC)[C@@H]1O`, the growth inhibition is -4%.

For `[Cl][Tl]`, the growth inhibition was 5.2%.

As to `CCCCOP(=O)(NCCOC)OCCCC`, the growth inhibition is 8.05%.

In the case of `CC(C)(O)C1=CC23CC(C)(C(=O)O)C4CCCCC4(C)C2CC1OO3` (stereo not given), the growth inhibition is -7.3%.

On to `O=[Te]=O`, for which the growth inhibition is -8.15%.

For the compound `Cc1cnc2ncn(Cc3c[nH]c(=O)[nH]c3=O)c(=O)c2c1`, the growth inhibition is 5.55%.

Regarding `CCOP(=O)(OCC)Oc1cc(C)c(SC)c(C)c1`, the growth inhibition is -24.4%.

Regarding `CC(Cl)C(=O)OC(C)(C)Cl` (stereo not given), the growth inhibition is 25.7%.

Take `O=C(O)CP(=O)(O)O`: the growth inhibition was -8.25% and 10%.

As to `CCOP(=O)(OCC)c1cc2cc(O)ccc2oc1=O`, the growth inhibition is -26%.

Take `C[N+](C)(C)NP(=O)(N[N+](C)(C)C)Oc1ccccc1`: the growth inhibition was 15.2%.

As to `OC(CN(C1CCCCC1)C1CCCCC1)c1ccc(Cl)c(Cl)c1` (stereo not given), the growth inhibition was -30.9%.

As for `C#CC1(O)CCC(C(C)(C)C)CC1` (stereo not given), the growth inhibition was 6.6% and 25.3% and -12.8%.

On to `CC1(C)C=C(NC(=O)N2CC2)C(C)(C)N1O`, for which the growth inhibition was 11.3%.

As for `CC(=O)OC1(C#N)CC2OC1C1NC21` (stereo not given), the growth inhibition was -8.8%.

Take `Cc1ccc(S(=O)(=O)NNP(Br)(c2ccccc2)(c2ccccc2)c2ccccc2)cc1`: the growth inhibition was -1.1%.

Take `Cc1cccc(-n2c(C)nc3ccccc3c2=O)c1C`: the growth inhibition is -1.1%.

For the compound `O=c1c2ccccc2sc2c1c(N(CCCl)CCCl)cc1ccccc12`, the growth inhibition was 5.5%.

As for `Oc1cccc2cccnc12.[Cr]`, the growth inhibition was -0.65%.

For `O=C1NC2(CCCCC2)C(=O)N1CCCCCN(CCCl)CCCl`, the growth inhibition is 18.4%.

Turning to `CC1c2[nH]c3ccccc3c2CCN1C` (stereo not given), the growth inhibition is -21.7%.

As to `CC1(C)N=C(N)N=C(N)N1c1ccc(CCCCc2ccccc2S(=O)(=O)F)c(Cl)c1`, the growth inhibition was 99.7% (active).

In the case of `S=c1[nH]c2ccccc2[nH]1.[Zn+2]`, the growth inhibition was 10.3%.

For `O=S1(N2CC2)=NP(N2CC2)(N2CC2)=NP(N2CC2)(N2CC2)=N1` (stereo not given), the growth inhibition is -22.5%.

Take `Nc1cccc2scnc12` (tested in a mixture with another compound): the growth inhibition was 3.8%.

In the case of `C[N+](C)(C)CC1CCCCCCCCCCC1=O` (stereo not given), the growth inhibition is -10.4%.

As for `O=C1CC(c2ccccc2)n2cccc21` (stereo not given), the growth inhibition was 2.2%.

For the compound `c1ccc(-c2ccc([As](c3ccccc3)c3ccccc3)cc2)cc1`, the growth inhibition is 4.5%.

Turning to `NC(Cc1cc([N+](=O)[O-])ccc1CN(CCCl)CCCl)C(=O)O` (stereo not given), the growth inhibition was 29.8%.

For the compound `CSCC(NP1(=O)SC(NN=C(C)C)=NC1(C)C)C(=O)O` (stereo not given), the growth inhibition is -3.7%.

As for `N#C[CH2][Sn]([I])([c]1ccccc1)[c]1ccccc1`, the growth inhibition was 30.4%.

For the compound `COc1ccc(CC(N)c2ccccc2)cc1` (stereo not given), the growth inhibition was 18.1%.
